Among the data in PubChem BioAssay AID1851 (National Center for Advancing Translational Sciences (NCATS), 2009) are AC50 and activity, negative = inhibition values, retold here.

In general, AC50 refers to the concentration at which the activity in the assay is half-maximal.

Several values for one entry are separate records, joined by “and”; a condition that tells them apart may be missing. Equal entries are not always repeated. Out of some 16,000 compounds screened, about 5,800 (36%) were called active. Not shown: some 23% with an inconclusive outcome. Calls follow the shape of the dose curve; as a rule, active = well fitted curve in the direction sought with a large enough effect; inconclusive = small, poorly fitted or top-dose-only effect, or effect the other way; inactive = no such curve, though single readings can be large or run the other way. The list shows a part of the results. Some structures have more than one record in an assay (separate samples or runs), and their calls can disagree.
% is scaled to controls: 0 for no effect and ±100 for the full control effect.

Cytochrome P450 2C19 (Homo sapiens), sequence (P33261 whole entry, looked up): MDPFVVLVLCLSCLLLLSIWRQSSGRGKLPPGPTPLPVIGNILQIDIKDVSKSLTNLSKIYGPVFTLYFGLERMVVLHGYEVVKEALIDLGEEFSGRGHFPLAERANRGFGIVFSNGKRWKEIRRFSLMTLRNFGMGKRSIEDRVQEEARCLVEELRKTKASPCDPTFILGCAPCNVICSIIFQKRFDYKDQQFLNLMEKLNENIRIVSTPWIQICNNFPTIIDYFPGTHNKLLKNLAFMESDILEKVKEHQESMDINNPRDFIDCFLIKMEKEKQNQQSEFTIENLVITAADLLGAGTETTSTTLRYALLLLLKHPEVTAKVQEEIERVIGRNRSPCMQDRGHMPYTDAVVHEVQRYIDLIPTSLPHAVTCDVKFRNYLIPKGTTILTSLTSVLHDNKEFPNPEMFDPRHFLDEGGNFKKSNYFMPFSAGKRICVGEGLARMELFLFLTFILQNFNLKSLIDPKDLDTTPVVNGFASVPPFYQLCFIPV

The assay concerns the target Cytochrome P450 2C19 (Homo sapiens) (UniProt P33261). Kind of assay: Cytochrome panel assay with activity outcomes. To be noted: recombinant CYP, pro-luciferin dealkylation, luminescence, p450-cyp2c19; series mostly up to 57.1 µM.
Turning to `COC(=O)[C@H]1C[C@@H]1[C@H](NC(=O)OCc1ccccc1)c1ccccc1`, the AC50 is 3.16 µM (active). For `c1cncc(CNc2ccnc(-c3ccc4c(c3)OCO4)n2)c1`, the AC50 was 5.01 µM (active).

For `c1ccc(CNc2cc(-c3ccoc3)ncn2)cc1`, the AC50 entry was “inactive”. Consider `Cc1ccccc1-c1cc(Nc2ccccc2)ncn1`, for which the concentration at half-maximal activity (AC50) is 3.16 µM (active). Turning to `Cn1c(SC2CCCCC2=O)nnc1-c1ccncc1` (centres undefined), the AC50 was 7.08 µM (active).

As to `CN1CCN(c2ncc3ncc(=O)n(Cc4ccc(F)cc4)c3n2)CC1`, the AC50 entry was “inactive”. Consider `COc1ccc(-c2nc3cnc(N4CCNCC4)nc3n(C3CC3)c2=O)cc1`, for which the AC50 result was “inactive”.

For the compound `C#CCCCO/N=C1/C[C@@H](O)[C@@H](O)[C@@H]2[C@@H]3C(=O)N(CCC(=O)OCC)C(=O)[C@H]3CC[C@H]12`, the activity, negative = inhibition was 2.13% [at 11.4 µM] (inactive). As to `O=C(c1cnccn1)N1CCC2(CC1)CCN(C(c1ccccc1)c1ccccc1)CC2`, the AC50 entry was “inactive”. Take `COC(=O)[C@@H]1O[C@@H](c2c(OC)c(OC)c(C)c(OC)c2OC)[C@H](C)[C@@H](O)[C@@H]1C`: the activity, negative = inhibition was -37.9% [at 11.4 µM] (inactive). Turning to `Cc1nc2cnc(N3CCN(C)CC3)nc2n(Cc2ccc(F)cc2)c1=O`, the AC50 entry was “inactive”. With `O=C(Nc1ccccc1)N1CCC2(CC1)CCN(S(=O)(=O)c1ccccc1)CC2`, the AC50 is 15.8 µM (active). With `CC(C)CN1CCCC2(CCN(C(=O)c3csnn3)CC2)C1`, the AC50 entry was “inactive”. In the case of `Cc1cc(C(F)(F)F)n2nc(-c3cnn(C)c3C(F)(F)F)c(Cl)c2n1`, the AC50 is 1.78 µM (active).

Take `Cc1ccc(/C(C#N)=C/c2cccc([N+](=O)[O-])c2)cc1`: the activity, negative = inhibition is 8.97% [at 11.4 µM] (inactive). Regarding `COC(=O)c1c(C)oc2ccc(N(C(=O)c3ccncc3)S(=O)(=O)c3ccccc3)cc12`, the AC50 is 0.631 µM (active). With `O=C(Cn1cnc2ccccc2c1=O)Nc1nnc(SCc2ccccc2)s1`, the AC50 was 15.8 µM (active). Take `CN(C)c1ccc(-c2nccc(Nc3ccc(F)cc3)n2)cc1`: the AC50 was 3.16 µM (active). In the case of `CC(=O)NCCNc1cc(-c2ccccc2C(F)(F)F)ncn1`, the AC50 entry is “inactive”.

Turning to `CCOc1cc(/C=C2/C(=N)N3C=CSC3=NC2=O)ccc1OCCCOc1ccccc1C`, the AC50 was 1 µM (active). As to `CCC(=O)NC(=S)Nc1ccc(NC(=O)COc2ccc(Cl)cc2Cl)cc1`, the AC50 is 2.82 µM (active). With `COC(=O)CN(c1ccccn1)S(=O)(=O)c1ccccc1`, the AC50 entry is “inactive”. On the same count and under the same terms, the value for `CCN(c1ccccc1)S(=O)(=O)c1ccc(NC(=S)NC(=O)c2ccc(Br)o2)cc1` was 8.91 µM (active); that for `CSc1nnc(-c2sc(-c3ccccc3)nc2C)n1C` was “inactive”; that for `C=CCNC(=S)Nc1ccc2nc(C)c(C)nc2c1` was “inactive”. As for `COc1ccc(-c2nc3cnc(N4CCN(C)CC4)nc3n(Cc3ccc(F)cc3)c2=O)cc1`, the AC50 result was “inactive”. With `CNCCC=C1c2ccccc2C=Cc2ccccc21`, the activity, negative = inhibition is 19.1% [at 25.6 µM] (inactive). With `O=C(c1ccco1)N1CCC2(CC1)CCN(c1cccc(-c3ccccc3)c1)CC2`, the half-maximal activity concentration (AC50) was 10 µM (active). As for `c1cc2c(cc1C(N1CCNCC1)N1CCNCC1)OCO2`, the activity, negative = inhibition is 14.2% [at 11.4 µM] (inactive). Regarding `CC1=C/C(=N/O)C([C@H]2C=C(C)CC(C)(C)[C@@H]2O)C(C)(C)C1` (some centres undefined), the AC50 is 1.58 µM (active). With `CSc1nc(Sc2cccc(Cl)c2)c2ccccc2n1`, the AC50 is 6.31 µM (active).

In the case of `CCOc1cc(/C=C2/C(=O)N(c3ccccc3)N=C2C)ccc1OC(=O)c1ccco1`, the AC50 is 14.1 µM (active). On to `CCn1c(SCC(=O)NC2CCCCC2)nnc1-c1cc2cccc(OC)c2o1`, for which the AC50 was 10 µM (active). Take `Cc1nc2sc(C#N)c(N)c2c2c1CCCC2`: the concentration at half-maximal activity (AC50) is 11.2 µM (active). Same read-out and setting: the value for `Cn1cc(-c2nc3cnc(Oc4ccccc4)nc3n(C3CC3)c2=O)c2ccccc21` was “inactive”; that for `CCOC(=O)C1C(=O)C=C(c2ccc(C)cc2)CC1c1ccco1` (centres undefined) was 3.98 µM (active).

Take `CC1=C(C(=O)OCc2ccccc2)C(c2ccc([N+](=O)[O-])cc2)NC(=O)N1CCCCCC(=O)O` (centres undefined): the AC50 entry was “inactive”.

Consider `O=C(CCN1C(=O)c2ccccc2C1=O)NC(=S)Nc1cccc(Cl)c1`, for which the AC50 is 4.47 µM (active). `c1cncc(-c2nccc(NCc3cccs3)n2)c1`: the AC50 is 7.94 µM (active). For the compound `CC(=O)Nc1ccc([N+](=O)[O-])cn1`, the AC50 entry was “inactive”. As for `O=C(Cc1ccccc1[N+](=O)[O-])NCCSCc1c(F)cccc1Cl`, the AC50 is 2.51 µM (active). For the compound `COC(=O)C/C=C\[C@@H](C)[C@@H](/C=N\O[C@@H](C)CN1CCCc2nc(C)c(C)cc21)OC`, the activity, negative = inhibition is -26.4% [at 11.4 µM] (inactive). On to `Nc1cc(=O)[nH]c(N)n1`, for which the AC50 result was “inactive”. On the same count and under the same terms, the value for `C[C@H](NC(=O)Cn1cncn1)c1ccccc1` was “inactive”; that for `CN(C)CCNC(=O)C(C(=O)c1ccc(F)cc1)n1ccccc1=O` (centres undefined) was “inactive”. Same read-out and setting: the same measure for `COc1cc(/C=N/O)cc(Br)c1OCc1cccc(Cl)c1`: 2 µM (active); for `O=C(Cc1ccc(Cl)cc1)N1CCN(C(=O)c2ccco2)CC1`: 7.94 µM (active).

Turning to `Cc1nc(Cl)c(C#N)cc1-c1ccccc1`, the AC50 is 5.62 µM (active).

Take `N[C@@H](CS(=O)O)C(=O)O`: the AC50 entry was “inactive”. Consider `COc1ccc(NC(=O)CSc2nnc(Cc3cccn3C)n2CCc2ccccc2)c(OC)c1`, for which the AC50 was 3.16 µM (active). With `COc1ccc(C(O)P(=O)(OC(C)C)OC(C)C)cc1OC` (centres undefined), the AC50 was 3.55 µM (active).

Regarding `Cc1cc2c(nc1C)CCCN2CC(O)CN1CCCc2nc(C)c(C)cc21`, the activity, negative = inhibition is 6.93% [at 11.4 µM] (inactive).

As to `Cc1cc(C(C)(C)C)c(O)c(C)c1CC1=NCCN1`, the AC50 entry is “inactive”.

Consider `CO[C@H]1COC(=O)[C@H](C)COC(=O)C/C=C\[C@@H](C)[C@H](OC)COC(=O)C/C=C\[C@@H]1C`, for which the activity, negative = inhibition was -42.3% [at 11.4 µM] (inactive).

Regarding `C#CCCCO/N=C1/C[C@@H](O)[C@@H](O)[C@@H]2[C@@H]3C(=O)N(CC)C(=O)[C@H]3CC[C@H]12`, the activity, negative = inhibition was -28.1% [at 11.4 µM] (inactive).

With `CC(=O)c1c(C(C)=O)c(C)n(NC(=O)c2ccccc2Cl)c1C`, the AC50 entry is “inactive”. As to `CCC(=O)N[C@@H]1Cc2ccccc2[C@@H](c2ccccc2)C1`, the half-maximal activity concentration (AC50) was 7.94 µM (active). Regarding `C=CCn1c(Cc2c[nH]c3ccccc23)nnc1SCC(=O)NCc1ccccc1`, the concentration at half-maximal activity (AC50) is 25.1 µM (active). For the compound `COc1ccccc1-c1nnc(SCc2nc3ccccc3s2)n1C`, the AC50 was 2.24 µM (active). The same measure, in the same setting: the value for `Cc1cc(C2CCCCC2)n(O)c(=O)c1` was “inactive”; that for `Cc1scc2c1N(C(=O)CN1CCN(C)CC1)c1ccccc1NC2=O` was “inactive and 3.98 µM (active)”. `CC(C)NC(=O)N1CCCC2(CCN(C(=O)c3cc(C(F)(F)F)cc(C(F)(F)F)c3)CC2)C1`: the AC50 result is “inactive”. `CCc1cc2c(c(CC)n1)CCC(=O)N2Cc1ccc(-c2ccccc2-c2nn[nH]n2)cc1`: the AC50 is 5.01 µM (active). Take `Nc1nc(Sc2ccc([N+](=O)[O-])c3nonc23)c2[nH]cnc2n1`: the AC50 is 1.58 µM (active).
